Results as given in PubChem BioAssay AID624260 (Broad Institute, 2012).
The campaign covered roughly 44,000 compounds. About 30 (0.07%) were called active. Roughly 1% stayed inconclusive and do not appear here. No stated cut-off is given here; in the data, active means inhibition above about 54% (passing the limit was not always enough); inconclusive means no clear call, values can overlap the other calls. The entries come from a sample that favours actives as a whole.

Target: Histone-lysine N-methyltransferase NSD2 (Homo sapiens) (UniProt O96028)
Sequence (O96028 whole entry, looked up): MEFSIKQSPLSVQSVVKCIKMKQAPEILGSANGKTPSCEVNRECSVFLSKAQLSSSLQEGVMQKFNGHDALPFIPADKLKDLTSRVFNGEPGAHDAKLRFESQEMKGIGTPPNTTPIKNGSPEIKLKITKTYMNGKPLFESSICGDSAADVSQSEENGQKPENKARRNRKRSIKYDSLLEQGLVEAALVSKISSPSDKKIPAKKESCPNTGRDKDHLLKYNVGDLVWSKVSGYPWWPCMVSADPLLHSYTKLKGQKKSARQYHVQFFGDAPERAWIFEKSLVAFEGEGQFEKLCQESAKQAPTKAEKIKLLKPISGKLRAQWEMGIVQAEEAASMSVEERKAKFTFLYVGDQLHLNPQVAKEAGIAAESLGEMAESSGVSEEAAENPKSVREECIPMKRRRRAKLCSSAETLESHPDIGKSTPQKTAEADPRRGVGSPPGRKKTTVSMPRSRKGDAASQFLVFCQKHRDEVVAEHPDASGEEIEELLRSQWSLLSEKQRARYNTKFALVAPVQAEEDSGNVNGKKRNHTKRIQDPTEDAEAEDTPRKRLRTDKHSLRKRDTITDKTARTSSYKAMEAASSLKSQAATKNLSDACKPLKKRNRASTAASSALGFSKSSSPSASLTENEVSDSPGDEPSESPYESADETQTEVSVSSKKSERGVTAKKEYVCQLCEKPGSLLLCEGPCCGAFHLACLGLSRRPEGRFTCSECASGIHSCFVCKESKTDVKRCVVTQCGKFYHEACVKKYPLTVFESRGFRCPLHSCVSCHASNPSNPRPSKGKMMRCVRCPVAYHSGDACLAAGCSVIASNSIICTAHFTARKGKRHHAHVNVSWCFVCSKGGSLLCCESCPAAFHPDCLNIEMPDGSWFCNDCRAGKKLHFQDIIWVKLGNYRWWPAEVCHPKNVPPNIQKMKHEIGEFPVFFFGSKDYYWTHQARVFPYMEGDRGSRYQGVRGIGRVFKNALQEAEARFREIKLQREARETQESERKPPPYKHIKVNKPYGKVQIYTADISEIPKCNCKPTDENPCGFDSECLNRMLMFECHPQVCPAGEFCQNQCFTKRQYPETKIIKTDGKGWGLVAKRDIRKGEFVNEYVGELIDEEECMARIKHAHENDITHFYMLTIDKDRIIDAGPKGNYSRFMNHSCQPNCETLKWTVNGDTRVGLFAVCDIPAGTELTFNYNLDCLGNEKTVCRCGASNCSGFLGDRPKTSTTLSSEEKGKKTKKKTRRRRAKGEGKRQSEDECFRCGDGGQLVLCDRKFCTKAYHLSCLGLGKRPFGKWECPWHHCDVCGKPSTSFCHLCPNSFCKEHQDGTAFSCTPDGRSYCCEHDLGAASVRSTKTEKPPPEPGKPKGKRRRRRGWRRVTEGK
Assay: inhibitors of human NSD2, primary screen, biochemical, plate reader, single point (AID 624260);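 further: inhibitors reduce the monomethyl H3K36 fluorescence signal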
Conditions: NSD2-SET H3K36me1 DELFIA fluorescence, at 12.5 µM, active compounds read high

inhibition, inactive:
O=C(C[C@H]1C[C@H]2c3cc(NC(=O)Nc4ccc(F)cc4)ccc3O[C@H]2[C@@H](CO)O1)NCC1CC1 2.39%
C/C=C/c1cnc2c(c1)C(=O)N([C@@H](C)CO)C[C@@H](C)[C@H](CN(C)Cc1cncnc1)O2 2.06%
COc1ccccc1CNC(=O)C[C@@H]1C[C@@H]2c3cc(NC(=O)C4CCOCC4)ccc3O[C@@H]2[C@@H](CO)O1 -2.77%
C[C@@H]1CCCCO[C@H](CN(C)C(=O)CCC(F)(F)F)[C@H](C)CN([C@H](C)CO)C(=O)c2cc(NC(=O)NC3CCCCC3)ccc2O1 -3.86%
CCC(=O)N(C)C[C@@H]1Oc2ncc(C3=CCCC3)cc2C(=O)N([C@H](C)CO)C[C@@H]1C -1.76%
C[C@H]1CN([C@@H](C)CO)S(=O)(=O)c2ccc(-c3cccc(C#N)c3)cc2O[C@H]1CN(C)CC1CC1 18.1%
COc1ccc(NC(=O)Nc2ccc3c(c2)[C@H]2C[C@H](CC(=O)NC4CCCC4)O[C@H](CO)[C@H]2O3)cc1 -1.24%
CCC(=O)N(C)C[C@@H]1Oc2ncc(C#CCc3ccccc3)cc2C(=O)N([C@H](C)CO)C[C@H]1C -13.4%
C[C@@H]1CN([C@@H](C)CO)C(=O)c2cccc(N(C)C)c2O[C@@H]1CN(C)S(=O)(=O)c1ccccc1 2.66%
O=C(C[C@H]1C[C@@H]2c3cc(NC(=O)c4cccnc4)ccc3O[C@@H]2[C@@H](CO)O1)NCc1ccccc1F -0.738%
CNC[C@@H]1OCCCC[C@H](C)Oc2ccc(NS(=O)(=O)c3ccc(F)cc3)cc2C(=O)N([C@@H](C)CO)C[C@@H]1C -5.42%
Cc1ccc(S(=O)(=O)Nc2ccc3c(c2)C(=O)N([C@H](C)CO)C[C@@H](C)[C@@H](CN(C)C)OCCCC[C@@H](C)O3)cc1 -3.71%
C[C@H](CO)N1C[C@H](C)[C@@H](CN(C)S(=O)(=O)c2cccc(F)c2)Oc2cc(C#CCN(C)C)ccc2S1(=O)=O 0.824%
CCC(=O)N(C)C[C@@H]1Oc2cc(-c3ccccc3OC)ccc2S(=O)(=O)N([C@H](C)CO)C[C@H]1C -2.36%
C[C@H](CO)N1C[C@H](C)[C@@H](CN(C)Cc2ccc(Cl)c(Cl)c2)Oc2ccc(NC(=O)Cn3cnnn3)cc2CC1=O -4.84%
C[C@H]1CN([C@@H](C)CO)S(=O)(=O)c2ccc(Br)cc2O[C@H]1CN(C)C(=O)C1CC1 6.22%
CC(=O)N(C)C[C@H]1Oc2cc(C#Cc3ccccc3F)ccc2S(=O)(=O)N([C@@H](C)CO)C[C@H]1C -2.4%
COc1ccccc1S(=O)(=O)N(C)C[C@H]1Oc2cc(C#CCC3CCCC3)ccc2S(=O)(=O)N([C@@H](C)CO)C[C@H]1C -4.13%
C[C@@H]1CN([C@H](C)CO)S(=O)(=O)c2ccc(C#CC(C)(C)O)cc2O[C@@H]1CN(C)Cc1ccccc1 -5.05%
C[C@@H]1CN([C@H](C)CO)C(=O)c2cc(-c3ccc(F)cc3)cnc2O[C@@H]1CN(C)C(=O)C1CCC1 8.32%
COc1cccc(S(=O)(=O)N[C@H]2CC[C@H](CC(=O)NC3CCC3)O[C@H]2CO)c1 8.91%
C[C@@H]1CN([C@@H](C)CO)C(=O)c2cc(C3=CCCC3)cnc2O[C@@H]1CN(C)C(=O)Cc1ccncc1 -7.1%
CCCNC(=O)N(C)C[C@H]1Oc2ncc(C#CC(C)C)cc2C(=O)N([C@@H](C)CO)C[C@@H]1C -3.03%
CCCC#Cc1ccc2c(c1)O[C@H](CN(C)C(=O)c1ccncc1)[C@H](C)CN([C@H](C)CO)S2(=O)=O 5.45%
C[C@@H]1CN([C@@H](C)CO)C(=O)c2cc(-c3cccc(F)c3)cnc2O[C@@H]1CN(C)Cc1ccccc1 -9.63%
CN(C)C(=O)C[C@H]1C[C@H]2c3cc(NC(=O)Nc4ccccc4F)ccc3O[C@H]2[C@@H](CO)O1 2.09%
C[C@@H]1CN([C@@H](C)CO)S(=O)(=O)c2ccc(-c3cccc(C(=O)N(C)C)c3)cc2O[C@@H]1CN(C)C 1.16%
COCC(=O)Nc1ccc2c(c1)[C@H]1C[C@H](CC(=O)NCc3ccccn3)O[C@H](CO)[C@H]1O2 2.78%
C[C@H](CO)N1C[C@H](C)[C@@H](CN(C)S(=O)(=O)c2cccs2)Oc2ccc(NC(=O)Nc3ccc(C(F)(F)F)cc3)cc2CC1=O -1.82%
C[C@@H]1CN([C@@H](C)CO)C(=O)Cc2cc(NS(=O)(=O)c3ccc(Cl)cc3)ccc2O[C@H]1CN(C)C(=O)Nc1cccc2ccccc12 -4.23%
C[C@H](CO)N1C[C@H](C)[C@@H](CN(C)CC2CC2)Oc2ccc(NC(=O)CCCN(C)C)cc2CC1=O 3.07%
C[C@@H]1CN([C@@H](C)CO)C(=O)Cc2cc(NC(=O)Nc3ccc(C(F)(F)F)cc3)ccc2O[C@H]1CN(C)C(=O)Nc1ccc(F)cc1 -13.8%
CCC(=O)N(C)C[C@@H]1Oc2cc(C#CCOC)ccc2S(=O)(=O)N([C@H](C)CO)C[C@H]1C -17.7%
COc1ccc(CN(C)C[C@H]2OCCCC[C@H](C)Oc3ccc(NS(=O)(=O)c4ccc(C)cc4)cc3C(=O)N([C@@H](C)CO)C[C@H]2C)cc1 2.76%
CCCN(C)C[C@H]1Oc2cc(C#CCC3CCCC3)ccc2S(=O)(=O)N([C@@H](C)CO)C[C@@H]1C 1.41%
C/C=C/c1cnc2c(c1)C(=O)N([C@@H](C)CO)C[C@@H](C)[C@H](CN(C)Cc1ccccc1)O2 1.34%
C[C@@H](O)C#Cc1ccc2c(c1)O[C@@H](CN(C)Cc1cccnc1)[C@@H](C)CN([C@@H](C)CO)S2(=O)=O 3.08%
Cc1noc(C)c1NC(=O)Nc1ccc2c(c1)CC(=O)N([C@@H](C)CO)C[C@@H](C)[C@H](CN(C)Cc1ccc(Oc3ccccc3)cc1)O2 -7.73%
CC(=O)N(C)C[C@@H]1Oc2cc(-c3cccnc3)ccc2S(=O)(=O)N([C@@H](C)CO)C[C@H]1C -5.41%
C[C@H](CO)N1C[C@H](C)[C@@H](CN(C)C(=O)Nc2ccccc2)Oc2ncc(C3=CCCC3)cc2C1=O -0.747%
CC(C)NC(=O)N(C)C[C@H]1Oc2ncc(-c3ccc(C(=O)N(C)C)cc3)cc2C(=O)N([C@H](C)CO)C[C@H]1C 1.31%
C[C@@H](NC(=O)C[C@H]1C[C@@H]2c3cc(NC(=O)C4CCC4)ccc3O[C@@H]2[C@@H](CO)O1)c1ccccc1 -3.13%
Cc1ccc(-c2cnc3c(c2)C(=O)N([C@H](C)CO)C[C@@H](C)[C@H](CN(C)Cc2ccccc2C(=O)O)O3)cc1 12.9%
O=C(C[C@H]1CC[C@H](NC(=O)Nc2ccc(C(F)(F)F)cc2)[C@H](CO)O1)NCCN1CCCC1 -1.99%
C[C@H](CO)N1C[C@H](C)[C@@H](CN(C)C(=O)C2CC2)Oc2cc(-c3cccc(C#N)c3)ccc2S1(=O)=O -3.58%
CCCNC(=O)C[C@H]1C[C@@H]2c3cc(NC(=O)c4ccc5c(c4)OCO5)ccc3O[C@@H]2[C@@H](CO)O1 7.66%
O=C(C[C@@H]1C[C@@H]2c3cc(NC(=O)c4ccc5c(c4)OCO5)ccc3O[C@@H]2[C@@H](CO)O1)NCC1CC1 0.538%
C[C@@H]1CN([C@@H](C)CO)C(=O)c2cc(C#CC3CCCCC3)cnc2O[C@H]1CN(C)C(=O)Cc1ccccn1 -1.35%
COc1ccc(S(=O)(=O)Nc2ccc3c(c2)C(=O)N([C@@H](C)CO)C[C@H](C)[C@@H](CN(C)S(=O)(=O)c2ccc(C)cc2)OCCCC[C@@H](C)O3)cc1 -8.56%
Cc1noc(C)c1NC(=O)N(C)C[C@@H]1Oc2ccc(NC(=O)Nc3cccc4ccccc34)cc2CC(=O)N([C@@H](C)CO)C[C@H]1C -4.68%
C[C@H]1CN([C@@H](C)CO)S(=O)(=O)c2ccc(-c3ccncc3)cc2O[C@@H]1CN(C)C(=O)CC1CC1 -0.24%
C[C@H]1CN([C@@H](C)CO)C(=O)c2cc(-c3cccc(F)c3)cnc2O[C@@H]1CN(C)C(=O)c1ccccn1 3.24%
COc1ccc(NC(=O)N(C)C[C@H]2OCc3ccccc3-c3ccccc3C(=O)N([C@H](C)CO)C[C@@H]2C)cc1 -1.37%
C[C@H]1CN([C@@H](C)CO)C(=O)c2cccc(NC(=O)Nc3ccc(C(F)(F)F)cc3)c2O[C@H]1CN(C)CC1CCCCC1 1.34%
CC(=O)N(C)C[C@H]1Oc2ncc(C#Cc3ccc(F)cc3)cc2C(=O)N([C@H](C)CO)C[C@@H]1C 3.93%
COc1ccc(NC(=O)N(C)C[C@@H]2OCc3ccccc3-c3c(n(C)c4ccccc34)C(=O)N([C@H](C)CO)C[C@H]2C)cc1 -10.2%
COCC#Cc1ccc2c(c1)O[C@@H](CN(C)Cc1cccnc1)[C@@H](C)CN([C@H](C)CO)S2(=O)=O 5.56%
C[C@@H]1CN([C@@H](C)CO)S(=O)(=O)c2ccc(C#Cc3ccccc3F)cc2O[C@H]1CN(C)C(=O)c1ccc2c(c1)OCO2 -0.635%
C[C@@H]1CN([C@@H](C)CO)S(=O)(=O)c2ccc(C#CCN(C)C)cc2O[C@@H]1CN(C)S(=O)(=O)c1cccc(F)c1 -0.392%
